# In PubChem BioAssay (NCI):
# This is part of a sample that, as a whole, favours compounds with a hit. Of some 79,000 tested, about 15% had one in any assay. A number with no mark means an inactive call. Activity calls are given as the source filed them. Rule as the data show it: active = growth inhibition above about 70%; inactive = the rest.
# Experiments:
# [1] = NCI Yeast Anticancer Drug Screen. Data for the mlh1 strain (AID 171);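 also: 0% = growth of vehicle-treated control cultures of the same strain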; conditions: S. cerevisiae mlh1 strain growth inhibition, stronger effect = higher value
# Procedure, shortened: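 Yeast carrying a defined genetic alteration in DNA damage repair or cell cycle control were exposed to test compounds. Growth inhibition was measured relative to vehicle-treated controls.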
# [2] = NCI Yeast Anticancer Drug Screen. Data for the sgs1 strain (AID 173);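 also: 0% = growth of vehicle-only control cultures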; conditions: S. cerevisiae sgs1 mutant, stronger effect = higher value
# Procedure, shortened: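 Yeast mutant strains carrying defined defects in DNA damage repair or cell cycle control were exposed to test compounds. Growth inhibition was scored against vehicle-treated controls.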
# [3] = NCI Yeast Anticancer Drug Screen. Data for the mlh1 rad18 strain (AID 175); conditions: S. cerevisiae mlh1 rad18 strain growth inhibition, stronger effect = higher value
# Procedure, shortened: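 Growth inhibition of the yeast strain was measured after compound exposure and expressed relative to vehicle-treated controls. The strain carries defined defects in DNA damage repair.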
# [4] = NCI Yeast Anticancer Drug Screen. Data for the rad18 strain (AID 177); conditions: S. cerevisiae rad18 mutant growth inhibition, stronger effect = higher value
# Procedure, shortened: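 Yeast carrying a defined DNA damage repair alteration were exposed to compounds. Growth inhibition was expressed relative to vehicle-treated controls.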
# [5] = NCI Yeast Anticancer Drug Screen. Data for the rad52 strain (AID 147);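 also: 0% = growth of vehicle-treated control cultures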; conditions: S. cerevisiae rad52 mutant growth inhibition, stronger effect = higher value
# Procedure, shortened: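 Yeast strain carrying a DNA damage repair alteration was exposed to test compounds. Growth inhibition was measured relative to vehicle-treated controls.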
# [6] = NCI Yeast Anticancer Drug Screen. Data for the wt1 strain (AID 149);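 also: 0% = growth of vehicle-treated wt1 cultures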; conditions: S. cerevisiae wt1 strain (SPY 50644) growth inhibition, stronger effect = higher value
# Procedure, shortened: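 wt1 strain grown with compound or vehicle; inhibition taken from the growth difference.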
# [7] = NCI Yeast Anticancer Drug Screen. Data for the rad50EPP+ strain (AID 151);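 also: 0% = growth of vehicle-treated control cultures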; conditions: S. cerevisiae rad50 mutant strain, stronger effect = higher value
# Procedure, shortened: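 Yeast strain carrying rad50 alteration (rad50EPP+) exposed to compounds; growth inhibition measured relative to vehicle-treated controls.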
# [8] = NCI Yeast Anticancer Drug Screen. Data for the mgt1 strain (AID 153); conditions: S. cerevisiae mgt1 mutant growth inhibition, stronger effect = higher value
# Procedure, shortened: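 Yeast mgt1 strain (DNA repair/cell-cycle alteration panel) exposed to compounds; growth inhibition measured relative to vehicle-treated controls.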
# [9] = NCI Yeast Anticancer Drug Screen. Data for the rad50 strain (AID 155);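 also: 0% = growth of vehicle-only cultures of the same strain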; conditions: S. cerevisiae rad50 strain growth inhibition, stronger effect = higher value
# Procedure, shortened: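 DNA repair mutant yeast, compound exposure, growth read-out; inhibition is taken relative to vehicle.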
# [10] = NCI Yeast Anticancer Drug Screen. Data for the mec2-1 strain (AID 157); conditions: S. cerevisiae mec2-1 strain, stronger effect = higher value
# Procedure, shortened: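 mec2-1 yeast strain, carrying an alteration in DNA damage repair or cell cycle control, was exposed to compounds; growth inhibition was measured relative to vehicle-treated controls.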
# [11] = NCI Yeast Anticancer Drug Screen. Data for the rad14 strain (AID 159);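 also: 0% = growth of vehicle-treated control cultures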; conditions: S. cerevisiae rad14 strain growth inhibition, stronger effect = higher value
# Procedure, shortened: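 DNA repair-defective yeast, compound-exposed; % growth inhibition derived by comparison with vehicle-treated controls.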
# [12] = NCI Yeast Anticancer Drug Screen. Data for the sgs1 mgt1 strain (AID 161);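 also: 0% = growth of cultures given vehicle only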; conditions: S. cerevisiae sgs1 mgt1 strain, stronger effect = higher value
# Procedure, shortened: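 Percent growth inhibition was derived by comparing compound-exposed mutant yeast with vehicle-exposed cultures. The strain carries alterations in DNA damage repair.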
# [13] = NCI Yeast Anticancer Drug Screen. Data for the CLN2oe strain (AID 163);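 also: 0% = growth of vehicle-only control cultures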; conditions: S. cerevisiae CLN2oe strain, stronger effect = higher value
# Procedure, shortened: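 Yeast cells carrying a defined cell-cycle control alteration were exposed to test compounds. Growth inhibition was scored against vehicle-treated control cultures.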
# [14] = NCI Yeast Anticancer Drug Screen. Data for the cln2 rad14 strain (AID 165);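 also: 0% = growth equal to vehicle treated cultures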; conditions: S. cerevisiae cln2 rad14 strain, stronger effect = higher value
# Procedure, shortened: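 Yeast carrying cln2 and rad14 alterations (cell cycle control and DNA damage repair) were exposed to compounds. Growth inhibition was measured against vehicle-treated controls.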
# [15] = NCI Yeast Anticancer Drug Screen. Data for the bub3 strain (AID 167); conditions: S. cerevisiae bub3 mutant strain, stronger effect = higher value
# Procedure, shortened: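 In this screen, a yeast mutant lacking normal mitotic checkpoint function is challenged with compound. Relative growth versus vehicle gives the inhibition value.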
# [16] = NCI Yeast Anticancer Drug Screen. Data for the wt2 strain (AID 169);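 also: 0% = growth of vehicle-treated yeast cultures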; conditions: S. cerevisiae wt2 strain growth inhibition, stronger effect = higher value
# Procedure, shortened: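 Yeast cells were exposed to test compounds, and growth inhibition was measured relative to vehicle-treated controls.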
# [17] = at 5.0 µM (retest, dose inferred, filed as 0.5)
# [18] = at 50.0 µM (retest, dose inferred, filed as 5.0)
structure (smiles),measurement,setting,value
Nc1ccc2cc(Br)ccc2c1Br,growth inhibition,[1]; at 1.2 µM,-2%
same,growth inhibition,[1]; at 3.7 µM,1%
same,growth inhibition,[1]; at 11.0 µM,3%
same,growth inhibition,[1]; at 33.0 µM,1%
same,growth inhibition,[1]; at 100.0 µM,20%
same,growth inhibition,[2]; at 1.2 µM,-24%
same,growth inhibition,[2]; at 3.7 µM,-22%
same,growth inhibition,[2]; at 11.0 µM,-17%
same,growth inhibition,[2]; at 33.0 µM,-9%
same,growth inhibition,[2]; at 100.0 µM,30%
same,growth inhibition,[3]; [17],28%
same,growth inhibition,[3]; [18],57%
same,growth inhibition,[3]; at 50.0 µM,91.2% (active)
same,growth inhibition,[4]; at 1.2 µM,-4%
same,growth inhibition,[4]; at 3.7 µM,-1%
same,growth inhibition,[4]; at 11.0 µM,7%
same,growth inhibition,[4]; at 33.0 µM,-3%
same,growth inhibition,[4]; at 100.0 µM,20%
CCN(CC)CCNc1ccc(C)c2sc3ccc(O)cc3c(=O)c12,growth inhibition,[5]; at 1.2 µM,60%
same,growth inhibition,[5]; at 3.7 µM,89% (active)
same,growth inhibition,[5]; at 11.0 µM,94% (active)
same,growth inhibition,[5]; at 33.0 µM,98% (active)
same,growth inhibition,[5]; at 100.0 µM,99% (active)
same,growth inhibition,[6]; at 1.2 µM,-7%
same,growth inhibition,[6]; at 3.7 µM,-10%
same,growth inhibition,[6]; at 11.0 µM,8%
same,growth inhibition,[6]; at 33.0 µM,79% (active)
same,growth inhibition,[6]; at 100.0 µM,99% (active)
same,growth inhibition,[7]; at 1.2 µM,37%
same,growth inhibition,[7]; at 3.7 µM,50%
same,growth inhibition,[7]; at 11.0 µM,78% (active)
same,growth inhibition,[7]; at 33.0 µM,84% (active)
same,growth inhibition,[7]; at 100.0 µM,98% (active)
same,growth inhibition,[8]; at 1.2 µM,7%
same,growth inhibition,[8]; at 3.7 µM,27%
same,growth inhibition,[8]; at 11.0 µM,23%
same,growth inhibition,[8]; at 33.0 µM,89% (active)
same,growth inhibition,[8]; at 100.0 µM,99% (active)
same,growth inhibition,[9]; at 1.2 µM,72% (active)
same,growth inhibition,[9]; at 3.7 µM,94% (active)
same,growth inhibition,[9]; [17],52%
same,growth inhibition,[9]; at 11.0 µM,96% (active)
same,growth inhibition,[9]; at 33.0 µM,98% (active)
same,growth inhibition,[9]; [18],98% (active)
same,growth inhibition,[9]; at 50.0 µM,90.3% (active)
same,growth inhibition,[9]; at 100.0 µM,99% (active)
same,growth inhibition,[10]; at 1.2 µM,-1%
same,growth inhibition,[10]; at 3.7 µM,17%
same,growth inhibition,[10]; [17],4%
same,growth inhibition,[10]; at 11.0 µM,36%
same,growth inhibition,[10]; at 33.0 µM,91% (active)
same,growth inhibition,[10]; [18],98% (active)
same,growth inhibition,[10]; at 50.0 µM,92% (active)
same,growth inhibition,[10]; at 100.0 µM,99% (active)
same,growth inhibition,[11]; at 1.2 µM,23%
same,growth inhibition,[11]; at 3.7 µM,29%
same,growth inhibition,[11]; at 11.0 µM,34%
same,growth inhibition,[11]; at 33.0 µM,93% (active)
same,growth inhibition,[11]; at 100.0 µM,99% (active)
same,growth inhibition,[12]; [17],9%
same,growth inhibition,[12]; [18],99% (active)
same,growth inhibition,[12]; at 50.0 µM,91.7% (active)
same,growth inhibition,[13]; at 1.2 µM,39%
same,growth inhibition,[13]; at 3.7 µM,33%
same,growth inhibition,[13]; at 11.0 µM,39%
same,growth inhibition,[13]; at 33.0 µM,94% (active)
same,growth inhibition,[13]; at 100.0 µM,99% (active)
same,growth inhibition,[14]; [17],12%
same,growth inhibition,[14]; [18],98% (active)
same,growth inhibition,[14]; at 50.0 µM,90.9% (active)
same,growth inhibition,[15]; at 1.2 µM,-1%
same,growth inhibition,[15]; at 3.7 µM,10%
same,growth inhibition,[15]; [17],-1%
same,growth inhibition,[15]; at 11.0 µM,16%
same,growth inhibition,[15]; at 33.0 µM,91% (active)
same,growth inhibition,[15]; [18],99% (active)
same,growth inhibition,[15]; at 50.0 µM,91.2% (active)
same,growth inhibition,[15]; at 100.0 µM,99% (active)
same,growth inhibition,[16]; at 1.2 µM,-20%
same,growth inhibition,[16]; at 3.7 µM,-18%
same,growth inhibition,[16]; at 11.0 µM,-17%
same,growth inhibition,[16]; at 33.0 µM,98% (active)
same,growth inhibition,[16]; at 100.0 µM,98% (active)
same,growth inhibition,[1]; at 1.2 µM,45%
same,growth inhibition,[1]; at 3.7 µM,43%
same,growth inhibition,[1]; at 11.0 µM,29%
same,growth inhibition,[1]; at 33.0 µM,86% (active)
same,growth inhibition,[1]; at 100.0 µM,99% (active)
same,growth inhibition,[3]; [17],12%
same,growth inhibition,[3]; [18],99% (active)
same,growth inhibition,[3]; at 50.0 µM,91% (active)
same,growth inhibition,[4]; at 1.2 µM,6%
same,growth inhibition,[4]; at 3.7 µM,5%
same,growth inhibition,[4]; at 11.0 µM,12%
same,growth inhibition,[4]; at 33.0 µM,97% (active)
same,growth inhibition,[4]; at 100.0 µM,99% (active)
